TDP1 cell noCPT: qHTS for Inhibitors of human tyrosyl-DNA phosphodiesterase 1 (TDP1): qHTS in cells in absence of CPT | DT40 Tdp1-/- hTDP1 cells, no CPT, ATP luminescence, 48 h | 15% of 420,000 active | Potency, µM (series often up to 46.2 µM), for the others: top-dose activity change, negative = growth inhibition, hits mostly inhibitors; further: nearly all actives have a fitted effect of over 55% in size
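Seeded 400 DT40-hTDP1 cells/well (vehicle DMSO, no 20 nM CPT); pinned compounds; ≥48 hr at 37 °C; CellTiter-Glo luminescence as viability measure.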
TDP1 cell CPT: qHTS for Inhibitors of human tyrosyl-DNA phosphodiesterase 1 (TDP1): qHTS in cells in presence of CPT | chicken DT40 Tdp1-/-;hTDP1 cells + 20 nM CPT, ATP luminescence, 48 h | Potency, µM (titrated, usually from 46.2 µM), for the others: at the top dose activity change, negative = growth inhibition, actives largely listed as inhibitors | 12% of 420,000 active; further: nearly all actives have a fitted effect of over 55% in size
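Cell growth measured by CellTiter-Glo luminescence after a minimum 48 h, 37 C compound exposure with 20 nM CPT in Tdp1-knockout DT40 cells stably expressing hTDP1, seeded 400/well; qHTS titration format.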
HT1080NT lethal: qHTS for induction of synthetic lethality in tumor cells producing 2HG: qHTS for the HT-1080-NT fibrosarcoma cell line; HT-1080-NT fibrosarcoma viability, CellTiter-Glo ATP luminescence, 48 h; Potency, µM (highest dose often 46.1 µM), without a hit: at the highest dose activity, negative = less viability, actives largely listed as cytotoxic; 1.6% of 360,000 active;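 further: NT is the 2HG producing partner of a matched IDH1 knockdown line; 0% = DMSO-treated cells and -100% = media-only wells without cells; nearly all actives have a fitted effect of over 55% in size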
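Viability of the 2HG-overproducing fibrosarcoma line after 48 hours of compound exposure at 37 degrees C was determined by luminescence with CellTiter-Glo, and concentration-effect curves were then fitted and categorized.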
KB-3-1 tox: qHTS assay for MDR1-selective chemotherapeutics: Primary screen using the parental adenocarcinoma cell KB-3-1. KB-3-1 viability, CellTiter-Glo ATP luminescence, 72 h. Potency, µM (titrated, usually from 46.1 µM), hits mostly cytotoxic. 1.4% of 400,000 active; further: nearly all actives have a fitted effect of over 60% in size
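Parental KB-3-1 viability, qHTS format: 72 h compound exposure, 37 °C; CellTiter-Glo; media-only wells and DMSO plates as controls; concentration-effect fits on corrected data.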
KB-V1 MDR tox: qHTS assay for MDR1-selective chemotherapeutics: Primary screen using the drug-selected MDR subline cells KB-V1 | KB-V1 MDR cells viability, CellTiter-Glo, 72 h | Potency, µM (series often up to 46.1 µM), usual class: cytotoxic | 3.4% of 400,000 active | AID 1347076, 2019; further: nearly all actives have a fitted effect of over 60% in size
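Cells of the MDR subline KB-V1 are plated, dosed with compound at multiple concentrations, and incubated 72 h at 37 degrees C; CellTiter-Glo is then added and luminescence read after 10 min.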
HT1080 IDH1KD tx: qHTS for induction of synthetic lethality in tumor cells producing 2HG: qHTS for the HT-1080-IDH1KD cell line | HT-1080 IDH1 knockdown viability, ATP luminescence, 48 h | Potency, µM (series often up to 46.1 µM), inactives show at the highest dose activity, negative = toxicity, usual class: cytotoxic | 2% of 360,000 active | AID 686971, 2013;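 further: 0% = DMSO wells and -100% = cell-free medium wells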
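HT-1080-IDH1KD cells (IDH1 knocked down), 750/well in RPMI with 5% FBS, treated with compound 48 h at 37 degrees C. Viability by CellTiter-Glo luminescence, normalised to DMSO and no-cell wells; concentration-response curves classed.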
Starred values were filed as active, the others as inactive; i = inactive; ? = inconclusive; . = not tested or not shown; [ ] = remark or other dose. In the library only some 19% were active in any assay of this set; here they are far more common. The call rests on the fitted dose curve; in most records, active means well fitted curve in the direction sought with a large enough effect; inconclusive means small, poorly fitted or top-dose-only effect, or another doubt; inactive means no such curve, though single readings can be large; an effect the other way counts as inactive or inconclusive. Unless noted, on the % scale 0 is the no-effect control and ±100 the full control effect; potency means the concentration at half of the fitted maximal effect.

SMILES	TDP1 cell noCPT	TDP1 cell CPT	HT1080NT lethal	KB-3-1 tox	KB-V1 MDR tox	HT1080 IDH1KD tx
O=C(CN1C(=O)/C(=C\c2ccc(F)cc2)Oc2ccccc21)N1CCN(c2ccccn2)CC1	?	?	4.4%	i	7.31µM*	0.6%
CCOC(=O)c1ccc(NC(=O)CSc2nc3ccccc3c(=O)n2CCNC(C)=O)cc1	-17.5%	-4.5%	.	i	i	.
O=C(NC(c1ccc(F)cc1)c1cnccn1)C1CCN(CCOc2ccc(Cl)cc2Cl)CC1 (stereo unspecified)	16.4µM*	?	?	i	i	?
CC/C(C)=N\Nc1nc(-c2cc3cc(OC)ccc3oc2=O)cs1	18.4µM*	?	?	i	i	14.6µM*
COc1ccc(-c2cccc(-c3cc(=O)oc4cc(OC)c(OC)c(OC)c34)c2)cc1	?	?	?	?	23.1µM*	?
O=C(NCCc1ccccc1)C1CCN(Cc2cc3ccccc3n2Cc2ccccc2)CC1	20.6µM*	?	.	i	i	.
O=C(Nc1nnc(CSCc2ccc(Cl)cc2)s1)c1cccc([N+](=O)[O-])c1	?	-2.5%	2.6%	i	i	5.6%
CCc1ccc(CNC(=O)CSc2c3c(nc4ccc(Cl)cc24)CCCC3)cc1	?	-23.2%	.	.	.	.
O=C(c1cccc(S(=O)(=O)N2CCCC2)c1)N1CCN(c2ncccn2)CC1	-26.8%	21.4%	4.2%	i	i	1.9%
Cc1ccc(S(=O)(=O)N2CCCCC2C)cc1[N+](=O)[O-] (stereo unspecified)	14.6µM*	11.6µM*	-9.6%	i	i	-11.5%
COc1ccc(-c2onc(C)c2C)cc1S(=O)(=O)N1c2ccccc2CC1C (stereo unspecified)	?	23.1µM*	.	.	.	.
O=C1NC[C@@H](CCCCN2C[C@H](Cc3ccccc3)N(CCC3CCCCC3)C(=O)C2=O)N(Cc2ccccc2)C1=O	?	?	?	?	?	20.6µM*
CCOC(=O)c1c(-c2ccc(C)cc2)csc1NC(=O)/C(C#N)=C/c1ccc(O)c(OC)c1	14.6µM*	?	-1.1%	i	i	-1.8%
Cn1c(=O)c2c(nc(NCC3CCCO3)n2Cc2cccc(Br)c2)n(C)c1=O (stereo unspecified)	14.6µM*	?	-0.7%	i	?	-23.3%
COCc1nnc(NC(=O)c2ccc(S(=O)(=O)N3CCCCCC3)cc2)o1	?	-29.1%	-25.2%	?	i	?
Cc1ccc2c(=O)cc(C(=O)Nc3sc4c(c3C(=O)NCc3ccccc3)CCCC4)oc2c1C	-8.9%	2.3%	.	i	i	.
O=C(NCc1cccs1)c1cc(-c2ccccc2)nn1CC1CC(c2cccc([N+](=O)[O-])c2)=NO1 (stereo unspecified)	14.6µM*	16.4µM*	-11.6%	i	i	-5.6%
CCCCOc1ccc(C(=O)NCC(=O)NCC(c2ccc(OC)cc2)N2CCCC2)cc1 (stereo unspecified)	-27.4%	-16.4%	-1.3%	i	i	-0.8%
Cn1c(=O)c2c(nc(N/N=C/c3cccs3)n2Cc2ccccc2)n(C)c1=O	23.1µM*	?	4.9%	?	?	6.9%
COc1ccc(Nc2nc(C)nc3c2oc2ccccc23)c(OC)c1	-21.9%	-15.4%	18.4µM*	i	i	29.1µM*
COc1cc(OC)c(NC(=O)c2c(C)oc3ncn(C)c(=O)c23)cc1Cl	-2.5%	2.8%	.	i	i	.
Cc1nn(C)cc1CN(C)C(=O)c1nn2c(c1Cl)NC(c1cccs1)CC2C(F)(F)F (stereo unspecified)	12.6µM*	?	-18.2%	i	18.4µM*	-13.5%
COc1cccc2ccc(/C=C/c3ccc4c(c3)OCO4)nc12	?	?	.	i	i	.
CCn1c(=NC(=O)CS(=O)(=O)c2ccc(F)cc2)sc2cccc(OC)c21	18.4µM*	14.6µM*	-3.8%	i	i	-12.6%
COc1ccc2cc(CNCc3ccccc3C(F)(F)F)c(N3CCCC(CO)C3)nc2c1 (stereo unspecified)	-28.9%	-12.1%[9.04 µM]	.	.	.	.
SMILES	TDP1 cell noCPT	TDP1 cell CPT	HT1080NT lethal	KB-3-1 tox	KB-V1 MDR tox	HT1080 IDH1KD tx
NS(=O)(=O)c1ccc(CCN2C(=O)/C(=C\c3ccc(Cl)cc3)SC2=S)cc1	6.51µM*	6.51µM*	1.9%	?	18.4µM*	5.5%
CC1(C(=O)NS(=O)(=O)c2ccccc2Cl)CCN1C(=O)COc1ccc(Cl)cc1 (stereo unspecified)	0.3%	0.1%	8.5%	i	i	3.6%
Fc1ccc(Nc2nc(NCc3cccs3)nc3ccsc23)cc1	20.6µM*	?	?	i	i	0.0%
Cc1nc2c(C(=O)NCCc3ccc(Cl)cc3)c[nH]n2c(=O)c1Cc1ccc(Cl)cc1	?	-5.4%	.	.	.	.
O=C(NC1CCCCC1)C(c1ccco1)N(C(=O)c1csnn1)C1CCCC1 (stereo unspecified)	16.4µM*	?	-2.9%	i	16.4µM*	0.8%
CCNS(=O)(=O)c1ccc(NC(=S)N2CCc3ccccc32)cc1	-18.9%	?	-13.7%	i	?	-8.8%
CCCn1c(C)cc(/C=C(\C#N)C(=O)O)c1C	9.6%	8.1%	-3.7%	i	i	-0.8%
COc1cc2c(cc1OC)C(C)N(C(=O)C(NC(=O)c1ccccc1)C(C)C)CC2 (stereo unspecified)	?	?	-19.7%	i	i	-12.2%
Cc1cc(C)cc(C(=O)N/N=C/c2ccoc2)c1	24.5%	-2.9%	-25.9%	i	?	?
O=C(C1CC1)N1CCN(c2nc3c(F)cc(F)cc3s2)CC1	14.6µM*	?	.	i	i	.
COc1ccc(C)cc1S(=O)(=O)Nc1cc2c3c(c1)CC(=O)N3CCC2	?	?	?	?	i	?
CC1(C(=O)Nc2ccc(Cl)c(C(F)(F)F)c2)Cc2c(-c3ccc(C(N)=O)cc3)ccnc2O1 (stereo unspecified)	14.6µM*	18.4µM*	16.4µM*	?	?	16.4µM*
Cc1ccc(Cn2cc(CN3CC(N4CCN(Cc5ccccc5F)CC4)CS3(=O)=O)nn2)cc1 (stereo unspecified)	16.4µM*	?	-0.5%	?	10.3µM*	-26.2%
O=C(NC1=C(Nc2ccc(F)cc2)C(=O)c2ccccc2C1=O)c1ccc(Cl)cc1	?	20.6µM*	-12.6%	?	?	-21.0%
Cc1cc(C)cc(Nc2nc3ccccc3c(=O)[nH]2)c1	?	-29.9%	14.5%	i	?	-10.1%
